Sampled rows, rich in hits. Any-hit rate of the full collection: about 4.8%.
ssDAF-12 act: S. stercoralis DAF-12 activation, primary screen; HEK293 ssDAF-12/GRIP1 lit1-tk-luc reporter, luminescence; % of 3 µM dafachronic acid response; activation, % at 6.8 µM; 1% of 370,000 active; AID 652126;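 active means activation above the mean over all tested compounds plus 3 SD, cut at about 0.9% in these data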;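 further: 0% = DMSO-only wells and 100% = 3 µM delta7-dafachronic acid wells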
Rev-erbA mod: modulates human Rev-erb alpha binding to DNA | Rev-erbα–FITC-DNA binding, fluorescence polarization, 90 min | activity, % at 10 µM | 0.79% of 370,000 active;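 active means activity above about 14%, limit read from the data; passing the limit was not always enough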;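 further: 0% = DMSO wells with 35 nM protein and 100% = DMSO wells with 750 nM protein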
DAX1 inh-1: inhibits human nuclear receptor DAX1 | AID 504766 | HEK293 Gal4-DAX1 luciferase reporter, luminescence | P51843 | inhibition, % at 6.75 µM | 0.99% of 340,000 active;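 active means inhibition above the mean over all tested compounds plus 3 SD, cut at about 4.2% in these data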;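 further: 0% = DAX1-transfected cells with DMSO and 100% = empty-vector control cells with DMSO; inhibition shows as a rise in luminescence from relieved DAX1 repression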
Target sequence (P51843 207-470 limits assumed): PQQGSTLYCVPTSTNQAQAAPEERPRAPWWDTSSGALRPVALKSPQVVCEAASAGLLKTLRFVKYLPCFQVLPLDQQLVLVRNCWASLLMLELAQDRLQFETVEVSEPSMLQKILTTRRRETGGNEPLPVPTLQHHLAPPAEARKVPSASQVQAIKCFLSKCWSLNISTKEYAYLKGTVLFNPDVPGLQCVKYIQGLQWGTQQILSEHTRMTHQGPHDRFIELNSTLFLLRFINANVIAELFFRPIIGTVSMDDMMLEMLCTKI
hgDAF12 agonist: hgDAF-12 agonism, primary luciferase screen; 1.8% of 370,000 active; activation, % at 6.8 µM; HEK293 GAL4-hgDAF12 UAS-luciferase reporter, agonist luminescence; normalized to butyrate control;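 active means activation above a cutoff set at the mean of all screened compounds plus 3 SD, cut at about 10% in these data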;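 further: 0% = DMSO wells and 100% = sodium butyrate wells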
hcDAF-12 act: H. contortus DAF-12 activation, primary screen; activation, % at 6.8 µM; 1.4% of 370,000 active; HEK293 hcDAF-12 lit1-tk-luc reporter, luminescence; 0% DMSO, 100% Δ7-dafachronic acid;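 active means activation above the mean of all tested compounds plus 3 SD, cut at about 5.5% in these data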;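 further: 100% = response to 3 µM Δ7-dafachronic acid high control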
DAX1 inh-2: blocks DAX1 repression of SF-1 activated StAR promoter; HEK293T StAR-luciferase reporter, SF-1/DAX-1 repression relief; inhibition, % at 6.8 µM; 1.1% of 370,000 active; AID 652010;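 active means inhibition above the mean over all tested compounds plus 3 SD, cut at about 3.6% in these data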;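 further: 0% = DAX-1 cells with DMSO and 100% = cells lacking DAX-1 with DMSO; higher inhibition means more luminescence from relief of DAX-1 repression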
Numbers without * were called inactive; / = no result shown.

SMILES | ssDAF-12 act | Rev-erbA mod | DAX1 inh-1 | hgDAF12 agonist | hcDAF-12 act | DAX1 inh-2
O=C(NCCc1c[nH]c2ccccc12)OCc1cn(-c2ccc(Cl)cc2)nn1 | -1.2 | -5.1 | / | -0.2 | 0.5 | -0.9
O=S(=O)(NCc1ccc2c(c1)OCO2)c1ccc(F)cc1 | -0.6 | 2.5 | 7.5* | -2.6 | -1.9 | 0.7
O=C(c1ccc(Cl)cc1Cl)N1CCc2ccccc21 | -0.4 | -1.2 | -0.4 | -0.9 | -0.4 | -0.6
Cc1ccc2c(c1)c1c3n2CCN(CCC#N)C3CCC1 (stereo unspecified) | -0.5 | 4.7 | 4.5* | -0.7 | 1.3 | 0.1
O=C1c2ccccc2NC(c2cccs2)N1O (stereo unspecified) | -0.6 | -10.7 | 5.7* | 0.5 | 0.7 | 3.7*
O=C(Nc1ccc2c(c1)OCCO2)C(=O)c1c[nH]c2ccccc12 | 0.8 | -0.2 | -3.0 | 9.6 | 5.1 | 2.1
CCOC(=O)N1CCN(C(=O)C[C@H]2C[C@@]3(C(=O)OC)C(=C[C@H](COCc4ccccc4)O[C@@H]3C)N(Cc3ccc4c(c3)OCO4)C2=O)CC1 | -0.9 | -5.8 | / | -1.7 | -0.4 | 0.4
COc1cc2ccccc2cc1C(=O)Nc1ccc(N2CCN(C)CC2)cc1 | 0.2 | 7.6 | 0.4 | 12.7* | 3.5 | 1.7
Cc1cc(Cl)ccc1Oc1ncnc2oc(-c3ccccc3)cc12 | -0.7 | 8.2 | -1.1 | 0.6 | -0.1 | 0.3
C=CCn1c(/N=C/c2ccc3c(c2)OCO3)nc2ccccc21 | 1.2* | 2.0 | -0.4 | 0.3 | -0.1 | 0.0
Cc1ccc([N+](=O)[O-])c(OCCN2CCNCC2)c1 | -0.7 | -3.4 | 0.9 | -0.2 | 1.0 | 0.2
Cc1cccc(-c2nc(NCCCN(C)C)c3ccccc3n2)c1 | 1.1* | 1.5 | 0.0 | -0.2 | 1.2 | 0.3
COc1ccc(-n2nnnc2C2(C)CCC(=O)N2Cc2ccccc2)cc1 (stereo unspecified) | -1.4 | 2.7 | / | 0.4 | -1.7 | 0.5
O=S1(=O)N[C@@H](Cc2ccccc2)COc2cccc(N3CCCCC3)c21 | -0.9 | -1.7 | / | 0.3 | -1.4 | -0.8
Cn1c(-c2ccccc2)cccc1=O | 1.3* | 1.3 | 1.2 | 0.6 | 1.4 | -0.1
COC(=O)c1cc2c(c3c4cc(OC)ccc4n(S(=O)(=O)c4ccc(OC)cc4)c13)C(=O)N(Cc1ccco1)C2 | -0.9 | -1.0 | / | -2.0 | -0.4 | -2.1
C=CCN1C(=O)[C@H](CC(=O)NCC23CC4CC(CC(C4)C2)C3)[C@@]2(C(=O)OCC)CCCC=C12 | -1.3 | -3.8 | / | 0.4 | -3.3 | -1.7
O=C(N/N=C/C1CC2CCC1C2)c1c[nH]c2ccccc12 (stereo unspecified) | 0.7 | -1.3 | 0.4 | 5.9 | 5.7* | 0.7
Cc1ccccc1C1c2[nH]c3ccccc3c2C[C@H]2C(=O)N(C3CC3)CC(=O)N12 (stereo partly specified) | 0.1 | 4.2 | -0.6 | -1.4 | 6.4* | 0.0
O=C(Cn1nnc(-c2ccncc2)n1)Nc1ccc(Oc2ccccc2)cc1 | -1.4 | 5.1 | / | -1.9 | -4.1 | -0.9
N#CCC(=O)Nc1ccc(C(=O)OCC(=O)NC(=O)Nc2ccc3c(c2)OCCO3)cc1 | -0.4 | 3.7 | 1.8 | 9.6 | 3.8 | 4.2*
CC(=O)Nc1sc2c(c1-c1nc3ccccc3s1)CCN(C(C)C)C2 | / | / | 0.9 | / | / | /
Cc1cc(C)nc(Nc2n[nH]c(-c3ccc(N)cc3)n2)n1 | -0.2 | -2.4 | 1.3 | 11.1* | 3.2 | 3.5
CCCCCCn1c(COc2ccccc2F)nnc1SCC(=O)c1c(N)n(C)c(=O)n(C)c1=O | 1.2* | -8.5 | / | -0.5 | -0.6 | 1.1
Cc1ccsc1/C=N/NC(=O)c1c[nH]c2ccccc12 | 0.7 | 4.6 | -0.2 | 11.1* | 2.1 | 0.4
SMILES | ssDAF-12 act | Rev-erbA mod | DAX1 inh-1 | hgDAF12 agonist | hcDAF-12 act | DAX1 inh-2
Cc1ccc(OCCn2c(=O)n(C)c3ccccc32)cc1 | 0.0 | 2.0 | 0.0 | 12.9* | 3.0 | 2.1
Clc1c(-c2ccccc2)nc2ccccn12 | 1.6* | -2.5 | 2.0 | 8.1 | 4.4 | 1.9
Cc1ccsc1C(=O)Nc1nccs1 | 0.3 | -1.3 | 1.0 | 4.5 | 0.3 | 0.4
COc1ccc(N/N=C(\C#N)C(=N)N2CCCCC2)cc1 | -0.8 | -2.1 | 6.4* | 9.7 | 0.8 | 0.3
CCOC(=O)C1CCN(C(=O)c2cc3c(ccc4ccccc43)o2)CC1 | -0.5 | -2.2 | 1.0 | 5.4 | 2.5 | 4.1*
Cc1ccc([N+](=O)[O-])c(OCc2ncc(Cl)n2C)c1 | 1.1* | -7.0 | -0.1 | 4.2 | 5.2 | -0.1
CCCC[C@H](C(=O)N(CC)c1ccccc1)[C@@H](O)c1ccc(Cl)cc1 | -0.1 | 2.6 | / | 1.9 | -2.2 | -1.0
Cc1ccc(S(=O)(=O)NC(=O)c2cc(C)n(CC(c3ccccc3)N(C)C)c2C)cc1 (stereo unspecified) | -0.7 | -0.9 | 5.5* | -0.1 | -0.5 | -0.8
CCOC(=O)c1cccc(NC(=O)CN(C)S(=O)(=O)c2ccco2)c1 | -1.0 | -0.8 | / | -1.3 | -0.9 | 1.0
Cc1ccc(-n2nc3ccc(N)cc3n2)cc1Cl | 0.1 | -4.3 | 1.6 | 6.1 | 6.2* | 2.1
CNS(=O)(=O)c1ccc(NC(=S)Nc2ccc3c(c2)OCO3)cc1 | -1.1 | 2.1 | 0.5 | 11.5* | 1.9 | 0.4
COc1ccc(-c2nc(SC)n(S(=O)(=O)c3ccccc3)n2)cc1 | 1.0* | 3.0 | -0.4 | 5.1 | -0.2 | 1.4
Brc1ccccc1Cn1nnc(-c2ccc(N3CCOCC3)cc2)n1 | -1.0 | -1.4 | / | 6.1 | -2.3 | -0.8
COc1cccc(-c2ccc(-c3noc(-c4ccccc4F)n3)c(OC)n2)c1 | -1.4 | 8.3 | 0.0 | 0.6 | 0.5 | 0.1
Cc1cccc2cc(C#N)c(N3CCN(C)CC3)nc12 | -1.6 | 10.1 | 0.2 | -0.5 | -1.1 | -0.2
FC(F)(F)c1ccccc1Cc1c(-c2ccco2)nc2c3ccccc3ccn12 | 0.6 | -5.6 | / | -1.3 | 2.4 | -1.0
ClC(CCN1CCN(Cc2ccccc2)CC1)c1ccccc1 (stereo unspecified) | -0.6 | -5.0 | 5.7* | -1.8 | -0.6 | -0.4
C[C@@H]1CCN(C2CC2)S(=O)(=O)c2ccc(N3CCC[C@@H]3CO)cc2O1 | 0.5 | 2.9 | / | -0.3 | -1.3 | -0.3
CCOc1cc(S(=O)(=O)n2cnc(C)c2)ccc1Cl | -1.0 | 0.4 | 4.5* | -2.0 | -0.1 | -0.5
COc1ccc2c(CC(=O)Nc3nc(C)cs3)coc2c1 | -1.1 | -7.2 | 0.3 | 2.2 | -1.6 | -0.6
CC1=NN(C(=O)c2ccccc2F)C(O)(c2ccc(Cl)cc2)C1 (stereo unspecified) | -0.8 | 4.9 | 6.2* | 6.2 | 1.6 | 0.9
Cc1ccc(NC(=O)Nc2ncnc3nc[nH]c23)cc1 | -0.7 | -0.7 | 2.6 | 12.2* | 1.6 | 1.9
CCN=C1NC(c2ccc(C(F)(F)F)cc2)C(C(=O)OC)=C(C)N1Cc1ccccc1C(F)(F)F (stereo unspecified) | -1.0 | -6.0 | / | -1.0 | 0.1 | 1.0
O=C(Nc1nc(Cc2ccccc2)c(-c2ccccc2)n1Cc1ccccc1)c1ccccc1 | -1.3 | 0.9 | / | -0.5 | -0.3 | 0.6
